Values joined by “and” are separate entries in the source; they are usually repeats but may differ in a detail not shown here. Identical values can stand only once. Results filed as inconclusive are left out. More than one record can exist for a structure, and the calls need not agree. Active and inactive are the calls of the source. Unless noted, calls follow the shape of the dose curve; as a rule, active = well fitted curve in the direction sought with a large enough effect in the repeat runs; inconclusive = weak or mixed curves; inactive = no such curve, though single readings can be large; an effect the other way counts as inactive or inconclusive.

Assay [1] in a line: qHTS assay to identify small molecule antagonists of the peroxisome proliferator-activated receptor delta (PPARd) signaling pathway - cell viability counter screen (AID 743213). Also: nearly all actives have a fitted effect of over 50% in size. Also: potency is read from the fitted curve at half-maximal effect. The gist of the method: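 Cytotoxicity counter screen: CellTiter-Glo luminescence read 30 min after addition, in the same wells as the reporter assay. There, PPARd UAS-bla HEK293H cells (3000/well) were treated 17 h at 37 C with compound and 300 nM L165041.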
In general terms: qHTS replaces the single test concentration by a dilution series.

Assay [2] has as its target Peroxisome proliferator-activated receptor delta (Homo sapiens) (UniProt Q03181). Kind of assay: qHTS assay to identify small molecule antagonists of the peroxisome proliferator-activated receptor delta (PPARd) signaling pathway (AID 743215; active = well fitted inhibition curve with a large enough effect in the signal ratio in the repeat runs, not every such curve was filed as active; the % refers to the signal ratio;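 also: cells stimulated with agonist L165041 at 300 nM final during compound exposure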; also: potency is read from the fitted curve at half-maximal effect). The gist of the method:
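HEK293H UAS-bla, PPARd; agonist L165041 300 nM final with cpd in DMSO; 37 C 17 h; FRET substrate, RT 2 h; fluorescence intensity.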

Assay [3] is described as follows: qHTS assay to identify small molecule agonists of the farnesoid-X-receptor (FXR) signaling pathway - cell viability counter screen (AID 743218). Also: nearly all actives have a fitted effect of over 45% in size. Also: potency is read from the fitted curve at half-maximal effect. The gist of the method:
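Parallel cytotoxicity test: compound-treated (16 h, 37 C) HEK 293T FXR-bla reporter cells were lysed with CellTiter-Glo and luminescence recorded.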

Assay [4] can be described thus: qHTS assay to identify small molecule antagonists of the farnesoid-X-receptor (FXR) signaling pathway - cell viability counter screen (AID 743221; active = well fitted cell-killing curve with a large enough effect in the repeat runs, not every such curve was filed as active; also: nearly all actives have a fitted effect of over 50% in size; also: potency is read from the fitted curve at half-maximal effect). The gist of the method:
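GeneBLAzer FXR-UAS-bla HEK 293T cells, compound plus chenodeoxycholic acid (50 uM final), 16 h at 37 C. CellTiter-Glo added to the same wells after the beta-lactamase read; luminescence read after 30 min at room temperature as viability.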

Assay [5] concerns the target Vitamin D3 receptor (Homo sapiens) (UniProt P11473). Kind of assay: qHTS assay to identify small molecule agonists of the vitamin D receptor (VDR) signaling pathway (AID 743222; calls by dose curve). The gist of the method: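 In VDR-bla cells, compound-induced beta-lactamase expression is quantified by FRET substrate fluorescence. Treatment lasts 16 h at 37C; substrate develops 2 h at room temperature.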

For assay [6] the target is unchanged. Kind of assay: qHTS assay to identify small molecule antagonists of the vitamin D receptor (VDR) signaling pathway (AID 743223; active = well fitted inhibition curve with a large enough effect in the signal ratio in the repeat runs, not every such curve was filed as active; the % refers to the signal ratio; also: potency is read from the fitted curve at half-maximal effect). The method in brief: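 VDR-bla cells were treated with compound plus 3 nM final 1alpha,25-dihydroxyvitamin D3 for 16 h at 37C. Beta-lactamase reporter read by B/G FRET substrate fluorescence after 2 h at room temperature. qHTS format.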

The nature of assay [7]: qHTS assay to identify small molecule agonists of the vitamin D receptor (VDR) signaling pathway - cell viability counter screen (AID 743224). Also: nearly all actives have a fitted effect of over 50% in size. Also: potency is read from the fitted curve at half-maximal effect. The method in brief:
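Plated VDR-bla cells (4 h, 37C) received compound, incubated 16 h, then LiveBLAzer substrate 2 h RT; CellTiter-Glo added afterwards, luminescence read at 30 min.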

In assay [8] the target is Bile acid receptor (Homo sapiens) (UniProt Q96RI1). Kind of assay: qHTS assay to identify small molecule agonists of the farnesoid-X-receptor (FXR) signaling pathway (AID 743220; active = well fitted activation curve with a large enough effect in the signal ratio in the repeat runs, not every such curve was filed as active; the % refers to the signal ratio). The method in brief: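 Beta-lactamase reporter under UAS control in GeneBLAzer FXR HEK 293T cells (5000/well) measured with LiveBLAzer FRET substrate after 2 h at room temperature. Compound exposure lasted 16 h at 37C.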
Sequence of Bile acid receptor (Homo sapiens) (Q96RI1 whole entry, looked up): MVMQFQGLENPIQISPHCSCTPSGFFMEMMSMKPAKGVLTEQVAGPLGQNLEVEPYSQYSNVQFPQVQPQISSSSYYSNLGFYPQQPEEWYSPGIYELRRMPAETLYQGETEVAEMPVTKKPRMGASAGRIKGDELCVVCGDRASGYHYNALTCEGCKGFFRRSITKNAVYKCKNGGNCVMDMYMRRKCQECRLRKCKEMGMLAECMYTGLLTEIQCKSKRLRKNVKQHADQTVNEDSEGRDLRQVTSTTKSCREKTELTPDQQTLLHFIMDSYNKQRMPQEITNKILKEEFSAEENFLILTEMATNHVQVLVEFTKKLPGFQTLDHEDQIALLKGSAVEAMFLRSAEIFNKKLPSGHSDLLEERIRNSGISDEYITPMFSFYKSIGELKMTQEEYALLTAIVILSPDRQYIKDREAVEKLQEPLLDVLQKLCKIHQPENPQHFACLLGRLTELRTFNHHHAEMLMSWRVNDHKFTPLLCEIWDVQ

Assay [9] addresses Peroxisome proliferator-activated receptor delta (Homo sapiens) (UniProt Q03181). Kind of assay: qHTS assay to identify small molecule agonists of the peroxisome proliferator-activated receptor delta (PPARd) signaling pathway (AID 743212; calls by dose curve; also: potency is read from the fitted curve at half-maximal effect). The method in brief:
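GeneBLAzer PPARd UAS-bla HEK293H cells (beta-lactamase reporter under UAS control), plated and rested 5 h at 37 C, then exposed to compounds in DMSO at 37 C; LiveBLAzer B/G FRET substrate added, 2 h room temperature, fluorescence read.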

Assay [10] addresses Bile acid receptor (Homo sapiens) (UniProt Q96RI1). In words: qHTS assay to identify small molecule antagonists of the farnesoid-X-receptor (FXR) signaling pathway (AID 743217; active = well fitted inhibition curve with a large enough effect in the signal ratio in the repeat runs, not every such curve was filed as active; the % refers to the signal ratio; also: potency is read from the fitted curve at half-maximal effect). The method in brief:
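GeneBLAzer FXR-UAS-bla HEK 293T, CDCA-stimulated (50 uM final). Compound treatment 16 h, 37 °C. Detection: beta-lactamase cleavage of B/G FRET substrate, fluorescence.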

Sequence of Peroxisome proliferator-activated receptor delta (Homo sapiens) (Q03181 whole entry, looked up): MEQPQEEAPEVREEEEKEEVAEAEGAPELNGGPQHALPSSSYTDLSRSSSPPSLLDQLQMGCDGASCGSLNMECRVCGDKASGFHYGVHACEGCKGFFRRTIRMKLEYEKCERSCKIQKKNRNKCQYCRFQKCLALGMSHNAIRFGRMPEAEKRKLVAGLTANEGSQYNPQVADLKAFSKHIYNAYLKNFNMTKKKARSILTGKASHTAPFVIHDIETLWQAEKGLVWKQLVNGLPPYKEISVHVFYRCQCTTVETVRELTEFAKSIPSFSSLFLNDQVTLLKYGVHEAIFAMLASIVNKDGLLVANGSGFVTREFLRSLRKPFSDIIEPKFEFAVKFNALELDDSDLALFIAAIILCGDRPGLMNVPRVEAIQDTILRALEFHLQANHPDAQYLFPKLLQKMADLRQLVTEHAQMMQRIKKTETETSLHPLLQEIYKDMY
Sequence of Vitamin D3 receptor (Homo sapiens) (P11473 whole entry, looked up): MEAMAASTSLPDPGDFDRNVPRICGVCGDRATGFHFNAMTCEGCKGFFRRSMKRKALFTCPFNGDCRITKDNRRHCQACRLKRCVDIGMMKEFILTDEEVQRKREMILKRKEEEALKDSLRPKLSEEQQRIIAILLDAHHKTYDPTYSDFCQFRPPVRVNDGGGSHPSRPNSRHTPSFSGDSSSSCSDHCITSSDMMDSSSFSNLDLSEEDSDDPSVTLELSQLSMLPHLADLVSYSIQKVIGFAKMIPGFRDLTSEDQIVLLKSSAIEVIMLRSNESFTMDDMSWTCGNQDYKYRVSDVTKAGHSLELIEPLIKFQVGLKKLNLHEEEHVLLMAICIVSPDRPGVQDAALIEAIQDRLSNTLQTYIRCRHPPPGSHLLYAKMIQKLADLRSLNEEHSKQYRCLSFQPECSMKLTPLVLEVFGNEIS

For the compound `OCCOCCN1CCN(C(c2ccccc2)c2ccc(Cl)cc2)CC1` (configuration not stated), in assay [1], the Potency was 43.1 µM (active). For the same compound, the Potency result in [2], in assay [3], in [4], in [5], in [6] and in assay [7] was “inactive” each time.

Consider `BrC1CCC(Br)C(Br)CCC(Br)C(Br)CCC1Br` (configuration not stated), for which the Potency in assay [1] was 10.4 µM (active); in assay [3], “inactive and 20.8 µM (active)”; in [7], 18.5 µM (active). Further, the Potency result in assay [2], in [8], in assay [4], in [5] and in assay [6] was “inactive” in each case.

For the compound `Cc1ccc(-c2cc(C(F)(F)F)nn2-c2ccc(S(N)(=O)=O)cc2)cc1`, the Potency result in assay [9], in assay [1], in assay [3], in [4] and in assay [7] was “inactive” in each case.

Take `CC(COc1ccccc1)N(CCCl)Cc1ccccc1` (configuration not stated): the Potency entry in [9], in assay [1], in assay [2], in assay [4], in assay [5] and in assay [6] was “inactive” in each case. In addition, in assay [7], the Potency result is “inactive”.

For the compound `COc1nc(C)nc(Cl)c1NC1=NCCN1`, the Potency entry in [1], in assay [2], in assay [3], in assay [4], in assay [5] and in assay [6] was “inactive” each time. Also, the Potency entry in assay [7] was “inactive”.

Turning to `CCCCOCCOC(=O)c1ccccc1C(=O)OCCOCCCC`, the Potency in [1] was 42.7 µM (active) and inactive; in assay [7] it was 30.2 µM (active) and inactive. The Potency entry in assay [2], in assay [3], in assay [8], in assay [4] and in [5] was “inactive” each time.

Take `CC(=O)Nc1ccc(C(=O)CCl)cc1`: the Potency entry in [1] was “inactive and 43.6 µM (active)”; in assay [3], “inactive and 54.9 µM (active)”; in [7] it was “inactive and 54.9 µM (active)”. Besides, the Potency result in [2], in assay [10], in assay [4] and in assay [5] was “inactive” throughout.

Take `CNC1(C)C2CCC(C2)C1(C)C` (configuration not stated): the Potency result in assay [1], in assay [2], in [10], in [3], in [8] and in assay [4] was “inactive” each time. Besides, the Potency entry in [5] was “inactive”.

On to `CC(C)C(=O)c1c(C(C)C)nn2ccccc12`, for which the Potency result in assay [1], in assay [2], in assay [10], in assay [3], in assay [8] and in [4] was “inactive” each time. The Potency result in assay [7] was “inactive”.

On to `CC(C)CCCCCCc1ccc(O)cc1`, for which the Potency result in [9], in assay [2] and in assay [5] was “inactive” in each case. Besides, the Potency in assay [1] was 39.6 µM (active) and 43.6 µM (active); in assay [4] it was 22.3 µM (active) and 49 µM (active); in assay [7], 19.8 µM (active) and 30.9 µM (active).

Turning to `O=c1n(CC2CO2)c(=O)n(CC2CO2)c(=O)n1CC1CO1` (configuration not stated), the Potency entry in assay [9], in assay [1], in [4], in assay [5] and in assay [7] was “inactive” in each case.

In the case of `CCCNC(C)C(=O)Nc1ccccc1C` (configuration not stated), the Potency entry in assay [9], in [1], in assay [2], in [4], in [5] and in assay [7] was “inactive” in each case.

Regarding `O=C(O)Cn1cnnn1`, the Potency entry in assay [1], in assay [2], in [10], in assay [3], in [8] and in assay [4] was “inactive” in each case. Also, the Potency result in [5] and in assay [7] was “inactive” throughout.

Regarding `Cc1cccc2n[nH]nc12`, the Potency result in [9], in assay [1], in assay [2], in assay [4], in [5] and in assay [7] was “inactive” throughout.

For `CC[C@H]1CN2CCc3cc(OC)c(OC)cc3[C@@H]2C[C@@H]1C[C@H]1NCCc2cc(OC)c(OC)cc21`, the Potency result in [9], in assay [4] and in assay [5] was “inactive” in each case. Besides, the Potency is 0.438 µM (active) in [2]; 0.492 µM (active) in [6]; 19.6 µM (active) and inactive in assay [7].

Turning to `CC(=O)OCCOCCOCCOC(C)=O`, the Potency entry in assay [1], in assay [2], in assay [10], in assay [8], in assay [4] and in assay [5] was “inactive” in each case. Moreover, the Potency entry in [6] and in assay [7] was “inactive” each time.

As for `Cc1cc(C(C)(C)C)c(O)c(C(C)(C)C)c1`, the Potency result in assay [1], in assay [2], in assay [10], in [3], in assay [8] and in assay [4] was “inactive” in each case. For the same compound, the Potency result in assay [7] is “inactive”.

For the compound `COc1cc(C(=S)N2CCOCC2)ccc1O`, the Potency entry in [9], in assay [2], in assay [4] and in assay [7] was “inactive” throughout.

In the case of `NC(N)=NC(=O)Cc1c(Cl)cccc1Cl`, the Potency result in assay [9], in assay [1], in assay [2], in assay [4], in [5] and in assay [7] was “inactive” each time.

For the compound `C=C(C)C1CC=C(C)C(OC(C)=O)C1` (configuration not stated), the Potency result in assay [1], in assay [2], in assay [10], in [3], in [8] and in [4] was “inactive” each time. Further, the Potency entry in assay [5] and in assay [7] was “inactive” throughout.

As for `Cc1cccc([N+](=O)[O-])c1C(=O)O`, the Potency result in [9], in [2], in assay [10], in assay [8], in assay [4] and in [5] was “inactive” each time. In addition, in assay [7], the Potency result was “inactive”.

For the compound `CC(C)(C)NCC(O)COc1ccccc1OCC1CCCO1` (configuration not stated), the Potency entry in assay [1], in assay [2], in assay [10], in [8], in assay [4] and in assay [7] was “inactive” throughout.

On to `NC(=Nc1ccccc1)Nc1ccccc1`, for which the Potency entry in assay [9], in [2], in [4] and in assay [7] was “inactive” throughout.

For the compound `CC1COc2c(N3CCN(C)CC3)c(F)cc3c(=O)c(C(=O)O)cn1c23` (configuration not stated), the Potency entry in [1], in assay [2], in [10], in [3], in assay [8] and in [4] was “inactive” throughout. In addition, the Potency result in assay [5], in assay [6] and in [7] was “inactive” each time.

For the compound `C/C=C/c1ccc(OCC)c(O)c1`, the Potency entry in assay [1], in [2], in assay [3], in [4], in [5] and in assay [6] was “inactive” in each case. Also, in assay [7], the Potency entry is “inactive”.

Take `CCOc1ccc2c(c1)C(C)=CC(C)(C)N2`: the Potency result in [9], in [1], in assay [3], in assay [4] and in assay [7] was “inactive” in each case.

For the compound `CCCCCCC(O)CCCCCCCCCCC(=O)O` (configuration not stated), the Potency was 21.9 µM (active) in assay [9]; “inactive and 34.7 µM (active)” in [10]; 19.6 µM (active) and 11 µM (active) in assay [7]. Moreover, the Potency entry in assay [2] and in [3] was “inactive” in each case.

Turning to `CC(=O)N[C@@H](CS)C(=O)O`, the Potency entry in assay [1], in assay [2], in assay [10], in assay [8], in assay [4] and in assay [5] was “inactive” each time. In addition, the Potency result in [7] was “inactive”.

(Values after PubChem BioAssay (Tox21).)
